CRFR2-BP ag: agonists of human CRF-binding protein/CRF-R2 receptor complex | activation, % at 13.2 µM | HEK293 CRF-R2/CRF-BP, calcium dye fluorescence (FLIPR); percent of saturating CRF peptide response | actives 0.46% (n = 350,000);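 active = activation of at least 50%, plus an integration ratio under a set limit after plate pattern correction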
IDE cell inh: inhibitors of human insulin-degrading enzyme in cells. P14735. HEK cells, FAbetaB cleavage, fluorescence polarization. inhibition, % at 5.59 µM. actives 0.41% (n = 320,000);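 active = percent inhibition above the average of all tested compounds plus 3 SD, set per screening campaign, cut at about 16% in these data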;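 also: IDE supplied by intact live HEK cells; FP after avidin binding of uncleaved biotin substrate so inhibition keeps polarization high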
Target sequence (P14735 whole entry, looked up): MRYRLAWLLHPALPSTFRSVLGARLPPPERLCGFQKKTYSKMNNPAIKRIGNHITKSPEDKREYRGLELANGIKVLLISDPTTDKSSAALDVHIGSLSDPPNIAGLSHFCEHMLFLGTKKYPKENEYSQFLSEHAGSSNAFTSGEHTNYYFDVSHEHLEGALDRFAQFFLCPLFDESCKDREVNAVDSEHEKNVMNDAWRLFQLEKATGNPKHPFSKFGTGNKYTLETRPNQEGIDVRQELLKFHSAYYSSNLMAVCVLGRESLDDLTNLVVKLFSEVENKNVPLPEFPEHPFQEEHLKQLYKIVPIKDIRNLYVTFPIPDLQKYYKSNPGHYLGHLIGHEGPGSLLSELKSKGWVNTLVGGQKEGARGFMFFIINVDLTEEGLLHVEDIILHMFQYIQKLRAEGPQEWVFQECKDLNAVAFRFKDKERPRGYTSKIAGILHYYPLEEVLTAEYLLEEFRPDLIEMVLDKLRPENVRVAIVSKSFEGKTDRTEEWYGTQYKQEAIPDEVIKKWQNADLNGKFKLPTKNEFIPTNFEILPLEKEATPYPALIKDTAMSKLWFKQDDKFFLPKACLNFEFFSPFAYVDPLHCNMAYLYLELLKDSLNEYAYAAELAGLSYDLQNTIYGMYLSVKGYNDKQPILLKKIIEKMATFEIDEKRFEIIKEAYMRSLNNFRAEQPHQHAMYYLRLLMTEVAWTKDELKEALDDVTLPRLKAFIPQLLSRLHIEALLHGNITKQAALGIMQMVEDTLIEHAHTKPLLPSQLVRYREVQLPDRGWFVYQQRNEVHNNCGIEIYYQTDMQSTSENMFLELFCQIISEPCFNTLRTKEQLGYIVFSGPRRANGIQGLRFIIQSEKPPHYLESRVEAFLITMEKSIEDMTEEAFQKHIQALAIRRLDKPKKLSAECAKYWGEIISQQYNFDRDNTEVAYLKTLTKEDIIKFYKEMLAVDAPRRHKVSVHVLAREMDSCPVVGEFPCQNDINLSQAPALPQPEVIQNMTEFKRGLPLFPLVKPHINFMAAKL
TPT1 inh: blocks Candida albicans tRNA 2'-phosphotransferase; inhibition, % at 5 µM; recombinant caTPT1, FP RNA substrate dephosphorylation; actives 0.81% (n = 300,000); AID 1962;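 active = inhibition above the mean of all tested compounds plus 3 SD, set per screening campaign, cut at about 24% in these data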
IDE cell activ: IDE (human) activation, cell-based. P14735. HEK cells, FAbeta-B cleavage, fluorescence polarization; 0% vehicle, 100% cell-free pure enzyme wells. activation, % at 5.96 µM. actives 0.073% (n = 340,000). AID 493087;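 active = activation above the mean of all tested compounds plus 3 SD, set per screening campaign, cut at about 17% in these data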
Myeloid diff 2: myeloid differentiation induction | ER-HoxA9 myeloid progenitors, lysozyme-GFP differentiation, flow cytometry | calls only at 10 µM | actives 1% (n = 360,000) | AID 624256;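 active = normalized GFP-positive differentiation at or above the plate's own cutoff, the solvent-only control mean plus 3 SD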;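 also: cells exposed to compound for four days before flow analysis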
CRFR2-BP antag: CRF-BP/CRF-R2 complex antagonism; HEK293 CRF-R2/CRF-BP, CRF-induced calcium fluorescence; inhibition, % at 11.8 µM; actives 0.59% (n = 350,000); AID 588475;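 active = inhibition of the ligand-induced calcium signal above about 50% at the single tested concentration, limit read from the data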
Myeloid diff: myeloid differentiation induction; shares compounds with Myeloid diff 2; ER-HoxA9 myeloid progenitors, GFP/Mac1 double-positive flow; calls only; actives 2% (n = 2,300);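 active = share of green or green-and-red cells above 9 and 9% in run 1 or 4 and 3% in run 2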
GFP autofluor: flagged as fluorescent in myeloid differentiation counter-screen | ER-HoxA9 myeloid progenitors, no estrogen, GFP autofluorescence flow cytometry; vehicle wells 0%, positive control 100% | AID 651707 | shares compounds with Myeloid diff 2 | actives 7.4% (n = 2,300) | fluorescence response, % (test concentration not listed);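 active = over 5% cells positive for green fluorescent reporter, or over 2% positive for both it and APC stain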
Large screens that a line does not name were inactive (follow-up assays come after a bar, where shown). The list is not random: actives were taken first. Their share in the collection is about 2.6%.

COC(=O)c1cc(NS(=O)(=O)c2ccc(C)c3ccccc23)ccc1N1CCOCC1	none | Myeloid diff inactive | GFP autofluor inactive
O=C1NC2(CCCCC2)C(=O)N1/N=C/c1ccc(O)cc1O	Myeloid diff 2 active | Myeloid diff inactive | GFP autofluor inactive
Cc1cc(=O)[nH]c2ccc(S(=O)(=O)NCc3ccccc3)cc12	none
COc1ccccc1-c1nn(-c2ccccc2)cc1C(=O)N1CCN(C(=O)c2ccco2)CC1	none (no result: TPT1 inh) | Myeloid diff inactive | GFP autofluor inactive
OC1(c2ccccc2F)CCN(Cc2nnnn2Cc2ccc(F)cc2)CC1	Myeloid diff 2 active | Myeloid diff inactive | GFP autofluor inactive
C=CCn1c2ccccc2c(=O)c2cc(C#Cc3ccccn3)ccc21	none (no result: TPT1 inh)
COCc1cc(C)n(CC(=O)Nc2ccccc2C(=O)OC)c(=O)c1C#N	none | Myeloid diff inactive | GFP autofluor inactive
CC(C)Nc1nc(NCCN2CCCC2)c2sc(-c3ccccc3)cc2n1	Myeloid diff 2 active (no result: CRFR2-BP ag, IDE cell inh, TPT1 inh, IDE cell activ, CRFR2-BP antag) | Myeloid diff inactive | GFP autofluor inactive
CC(=O)NC(c1cccc(F)c1)c1nc(-c2ccoc2)cs1 (stereo not given)	none (no result: CRFR2-BP ag, IDE cell inh, TPT1 inh, IDE cell activ, CRFR2-BP antag)
COc1ccc(CC(=O)Nc2ccc(S(=O)(=O)Nc3ncccn3)cc2)cc1	Myeloid diff 2 active | Myeloid diff inactive | GFP autofluor inactive
O=C(c1ccc(N2C(=O)CCC2=O)cc1)N1CCCSC1=Nc1ccccc1	none (no result: IDE cell inh, TPT1 inh, IDE cell activ)
CC(Sc1nn(-c2ccccc2)c(=S)s1)C(=O)NCC1CCCO1 (stereo not given)	none (no result: TPT1 inh) | Myeloid diff inactive | GFP autofluor inactive
Cc1[nH]c2ccccc2c1CN1CCC(Cc2ccccc2)CC1	Myeloid diff 2 inconclusive
CCOc1ccccc1C(=O)N1CCN(c2cccc(Cl)c2)CC1	none | Myeloid diff inactive | GFP autofluor inactive
CNc1ccc([N+](=O)[O-])cc1-c1nc2ccccc2[nH]c1=O	Myeloid diff 2 active | Myeloid diff inactive | GFP autofluor inactive
O=c1[nH]n(Cc2ccccc2)c2ccccc12	none
Cc1cc(C)n(-c2ccc(NC(=O)C3CCCCN3C(=O)c3ccc(C)s3)cc2)n1 (stereo not given)	none
CSc1cccc(NC(=O)CN2C(=O)c3ccccc3S2(=O)=O)c1	none | Myeloid diff inactive | GFP autofluor inactive
Cc1noc(C)c1S(=O)(=O)Nc1ccc2c(c1)C(=O)N([C@H](C)CO)C[C@H](C)[C@@H](CN(C)C(=O)CCCN(C)C)OCCCC[C@@H](C)O2	none (no result: IDE cell inh, TPT1 inh, IDE cell activ) | Myeloid diff inactive | GFP autofluor inactive
COc1cc(OC)c(N(C)C(=O)c2cc3c(s2)-c2ccccc2S(=O)(=O)C3)cc1Cl	none
Cc1ccc2[nH]c3c(c2c1)CN(C(C)C)CC3	none
CCc1ccccc1N1C(=O)C2CC=CCC2C1=O (stereo not given)	none
C=CCN1C(=O)CS/C1=N\S(=O)(=O)c1ccc(Cl)cc1	none
O=C(c1ccc(-c2ccc([N+](=O)[O-])cc2)o1)N1CCCCCCC1	Myeloid diff 2 active (no result: TPT1 inh) | Myeloid diff inactive | GFP autofluor inactive
COc1ccc(Cl)cc1CC1(C)C(=O)Nc2ccc(-c3ccccc3OC)cc21 (stereo not given)	Myeloid diff 2 active (no result: CRFR2-BP ag, IDE cell inh, TPT1 inh, IDE cell activ, CRFR2-BP antag) | Myeloid diff inactive | GFP autofluor inactive
COC(=O)c1cn(NC(=O)c2cc(OC)cc(OC)c2)c(=O)c2ccccc12	none
Cc1ccc(-c2nnc(NCc3ccccc3)c3ccccc23)cc1	none
COc1ccc(NC(=O)c2ccco2)cc1NC(=O)c1ccco1	none | Myeloid diff inactive | GFP autofluor inactive
CCN(CC)C(=O)CSc1ncnc2c(-c3cccs3)nsc12	none | Myeloid diff inactive | GFP autofluor inactive
CCN(C(=O)CSc1cc(-c2ccccc2)c2ccc(OC)cc2n1)C1CCS(=O)(=O)C1 (stereo not given)	none
Cc1ccc(OCC(=O)N2N=C(c3ccc(Cl)cc3)CC2c2ccco2)c([N+](=O)[O-])n1 (stereo not given)	none
Cc1nc(SCC(=O)c2cc3ccccc3oc2=O)c(C#N)c(-c2ccccc2)c1C(=O)Nc1ccccc1	none | Myeloid diff inactive | GFP autofluor inactive
COc1ccccc1NC(=O)CSc1nnc(-c2ccccn2)n1Cc1ccco1	none
COc1ccccc1NS(=O)(=O)c1cc(C(=O)Nc2ccc(S(=O)(=O)Nc3onc(C)c3C)cc2)ccc1C	none (no result: IDE cell inh, TPT1 inh)
CC(=O)Nc1cnc(/C=C\CCCO)cn1	none (no result: CRFR2-BP ag, IDE cell inh, TPT1 inh, IDE cell activ, CRFR2-BP antag)
O=c1cc(-c2ccc(O)cc2)oc2c(O)c(O)c(O)c(O)c12	none | Myeloid diff inactive | GFP autofluor inactive
COc1ccc(NC(=O)c2ccco2)cc1N	none
CC(C)C(=O)Nc1cccc(NC(=O)CCN2C(=O)c3ccccc3S2(=O)=O)c1	none | Myeloid diff inactive | GFP autofluor inactive
O=[N+]([O-])c1cccc(S(=O)(=O)N2CCCCC2c2cccnc2)c1 (stereo not given)	none
Cc1ccc(S(=O)(=O)NN2C(=O)/C(=C/c3cccc(F)c3)SC2=S)cc1	none
NNC(=O)c1ccc(COc2ccc3ccccc3c2)o1	Myeloid diff 2 active | Myeloid diff inactive | GFP autofluor inactive
Cc1c(NC(=O)NC(=O)c2ccc(F)cc2)c(=O)n(-c2ccccc2)n1C	none
CCOCCCNCC(=O)Nc1ccc(OC(F)(F)F)cc1	none
CC1Cc2nc(SCC(=O)Nc3ccc4c(c3)OCCO4)n(C)c(=O)c2S1 (stereo not given)	none
CCC(=O)c1cn(CC(=O)Nc2ccccc2Cl)c2ccccc12	Myeloid diff 2 active | Myeloid diff inactive | GFP autofluor 2.1
O=S(=O)(c1ccc2c(c1)CCN2)N1CCCC1	none (no result: TPT1 inh)
CCOc1ncccc1C(=O)Nc1cccc(-c2nnc3n2CCCCC3)c1	none
Cc1cc(C(=O)COc2ccc(F)cc2Br)c(C)n1C1CC1	none (no result: IDE cell inh, TPT1 inh) | Myeloid diff inactive | GFP autofluor inactive
COc1ccccc1NC(=S)NC1CCC(CC2CCC(NC(=S)Nc3ccccc3OC)CC2)CC1 (stereo not given)	Myeloid diff 2 active | Myeloid diff inactive | GFP autofluor inactive

Screens from PubChem.
